# From PubChem BioAssay AID1159580 (chemical genetic matrix, 2015)
# Screen size: about 5,500 compounds; about 2,000 (36%) were called active. Another 18% or so got no clear call; they are omitted. The list shows a part of the results. Unmarked numbers belong to inactive results. Cut-off read from the data, not from the text of the source: active = normalized growth mostly below about 0.91 (no sharp cut-off); inconclusive = no clear call, values can overlap the other calls; inactive = mostly above about 0.92.
# Assay: chemical genetic growth profiling, strain panel (AID 1159580);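 note: tested at 20 µM; growth read once vehicle control cultures reached saturation at 30 °C; 1 = growth at the plate median or of vehicle wells; lower values mean less growth of the strain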
# Conditions: growth OD
compound,measurement,setting,value
COc1cc2occ(-c3ccccc3)c(=O)c2c(OC)c1C,normalized growth,"S. cerevisiae deletion strains, locus YJR043C, strain POL32, stronger effect = lower value",0.937
same,normalized growth,"S. cerevisiae deletion strains, locus YJR075W, strain HOC1, stronger effect = lower value",0.908
same,normalized growth,"S. cerevisiae deletion strains, locus YKL009W, strain mrt4, stronger effect = lower value",0.941
same,normalized growth,"S. cerevisiae deletion strains, locus YKL068W, stronger effect = lower value",0.965
same,normalized growth,"S. cerevisiae deletion strains, locus YKL085W, strain MDH1 (second series), stronger effect = lower value",0.952
same,normalized growth,"S. cerevisiae deletion strains, locus YKL085W, strain MDH1, stronger effect = lower value",0.952
same,normalized growth,"S. cerevisiae deletion strains, locus YKL160W, strain elf1, stronger effect = lower value",0.969
same,normalized growth,"S. cerevisiae deletion strains, locus YKL190W, strain CNB1, stronger effect = lower value",0.961
same,normalized growth,"S. cerevisiae deletion strains, locus YKR001C, strain vps1, stronger effect = lower value",0.855 (active)
same,normalized growth,"S. cerevisiae deletion strains, locus YKR026C, strain gcn3, stronger effect = lower value",0.973
same,normalized growth,"S. cerevisiae deletion strains, locus YKR091W, strain srl3, stronger effect = lower value",0.976
same,normalized growth,"S. cerevisiae deletion strains, locus YLL001W, strain dnm1, stronger effect = lower value",0.98
same,normalized growth,"S. cerevisiae deletion strains, locus YLL026W, stronger effect = lower value",0.971
same,normalized growth,"S. cerevisiae deletion strains, locus YLL041C, strain sdh2, stronger effect = lower value",0.976
same,normalized growth,"S. cerevisiae deletion strains, locus YLR027C, strain aat2, stronger effect = lower value",0.979
same,normalized growth,"S. cerevisiae deletion strains, locus YLR039C, strain RIC1, stronger effect = lower value",0.763
same,normalized growth,"S. cerevisiae deletion strains, locus YLR058C, strain SHM2, stronger effect = lower value",0.951
same,normalized growth,"S. cerevisiae deletion strains, locus YLR102C, strain apc9, stronger effect = lower value",0.96
same,normalized growth,"S. cerevisiae deletion strains, locus YLR221C, strain rsa3, stronger effect = lower value",0.979
same,normalized growth,"S. cerevisiae deletion strains, locus YLR258W, strain gsy2, stronger effect = lower value",0.97
same,normalized growth,"S. cerevisiae deletion strains, locus YLR262C, strain YPT6 (second series), stronger effect = lower value",0.766 (active)
same,normalized growth,"S. cerevisiae deletion strains, locus YLR262C, strain YPT6, stronger effect = lower value",0.725
same,normalized growth,"S. cerevisiae deletion strains, locus YLR268W, strain sec22, stronger effect = lower value",0.873 (active)
same,normalized growth,"S. cerevisiae deletion strains, locus YLR320W, strain mms22, stronger effect = lower value",0.902
same,normalized growth,"S. cerevisiae deletion strains, locus YLR330W, strain CHS5, stronger effect = lower value",0.957
same,normalized growth,"S. cerevisiae deletion strains, locus YLR342W, strain FKS1 (second series), stronger effect = lower value",0.714 (active)
same,normalized growth,"S. cerevisiae deletion strains, locus YLR342W, strain FKS1, stronger effect = lower value",0.968
same,normalized growth,"S. cerevisiae deletion strains, locus YLR357W, strain rsc2, stronger effect = lower value",0.97
same,normalized growth,"S. cerevisiae deletion strains, locus YLR370C, strain arc18, stronger effect = lower value",0.962
same,normalized growth,"S. cerevisiae deletion strains, locus YLR371W, strain rom2, stronger effect = lower value",0.923
same,normalized growth,"S. cerevisiae deletion strains, locus YLR384C, strain iki3, stronger effect = lower value",0.976
same,normalized growth,"S. cerevisiae deletion strains, locus YLR418C, strain cdc73, stronger effect = lower value",0.788 (active)
same,normalized growth,"S. cerevisiae deletion strains, locus YML016C, strain PPZ1, stronger effect = lower value",0.956
same,normalized growth,"S. cerevisiae deletion strains, locus YML032C, strain rad52, stronger effect = lower value",0.898 (active)
same,normalized growth,"S. cerevisiae deletion strains, locus YML120C, strain ndi1, stronger effect = lower value",0.951
same,normalized growth,"S. cerevisiae deletion strains, locus YML124C, strain tub3, stronger effect = lower value",0.942
same,normalized growth,"S. cerevisiae deletion strains, locus YMR058W, strain fet3, stronger effect = lower value",0.97
same,normalized growth,"S. cerevisiae deletion strains, locus YMR078C, strain ctf18, stronger effect = lower value",0.927
same,normalized growth,"S. cerevisiae deletion strains, locus YMR125W, strain sto1, stronger effect = lower value",1
same,normalized growth,"S. cerevisiae deletion strains, locus YMR129W, stronger effect = lower value",0.981
same,normalized growth,"S. cerevisiae deletion strains, locus YMR205C, strain PFK2, stronger effect = lower value",0.932
same,normalized growth,"S. cerevisiae deletion strains, locus YMR223W, strain ubp8, stronger effect = lower value",0.885 (active)
same,normalized growth,"S. cerevisiae deletion strains, locus YMR231W, strain pep5, stronger effect = lower value",0.998
same,normalized growth,"S. cerevisiae deletion strains, locus YMR263W, strain SAP30, stronger effect = lower value",0.926
same,normalized growth,"S. cerevisiae deletion strains, locus YMR307W, strain GAS1, stronger effect = lower value",0.665
same,normalized growth,"S. cerevisiae deletion strains, locus YNL067W, strain RPL9B, stronger effect = lower value",0.95
same,normalized growth,"S. cerevisiae deletion strains, locus YNL071W, strain lat1, stronger effect = lower value",0.819 (active)
same,normalized growth,"S. cerevisiae deletion strains, locus YNL128W, strain TEP1, stronger effect = lower value",0.963
same,normalized growth,"S. cerevisiae deletion strains, locus YNL153C, strain GIM3, stronger effect = lower value",0.991
same,normalized growth,"S. cerevisiae deletion strains, locus YNL209W, strain ssb2, stronger effect = lower value",0.988
same,normalized growth,"S. cerevisiae deletion strains, locus YNL233W, strain BNI4, stronger effect = lower value",0.908
same,normalized growth,"S. cerevisiae deletion strains, locus YNL248C, strain rpa49, stronger effect = lower value",0.98
same,normalized growth,"S. cerevisiae deletion strains, locus YNL250W, strain rad50, stronger effect = lower value",0.956
same,normalized growth,"S. cerevisiae deletion strains, locus YNL271C, strain bni1, stronger effect = lower value",0.937
same,normalized growth,"S. cerevisiae deletion strains, locus YNL298W, strain CLA4, stronger effect = lower value",0.946
same,normalized growth,"S. cerevisiae deletion strains, locus YNL307C, strain MCK1, stronger effect = lower value",0.664 (active)
same,normalized growth,"S. cerevisiae deletion strains, locus YNL322C, strain KRE1 (second series), stronger effect = lower value",0.991
same,normalized growth,"S. cerevisiae deletion strains, locus YNL322C, strain KRE1, stronger effect = lower value",0.965
same,normalized growth,"S. cerevisiae deletion strains, locus YNR049C, strain mso1, stronger effect = lower value",0.985
same,normalized growth,"S. cerevisiae deletion strains, locus YNR052C, strain pop2, stronger effect = lower value",0.933
same,normalized growth,"S. cerevisiae deletion strains, locus YOL006C, strain TOP1, stronger effect = lower value",0.787
same,normalized growth,"S. cerevisiae deletion strains, locus YOL012C, strain htz1",0.865
same,normalized growth,"S. cerevisiae deletion strains, locus YOL147C, strain pex11, stronger effect = lower value",0.923 (active)
same,normalized growth,"S. cerevisiae deletion strains, locus YOR001W, strain rrp6, stronger effect = lower value",1
same,normalized growth,"S. cerevisiae deletion strains, locus YOR061W, strain CKA2, stronger effect = lower value",0.96
same,normalized growth,"S. cerevisiae deletion strains, locus YOR069W, strain VPS5, stronger effect = lower value",0.968
same,normalized growth,"S. cerevisiae deletion strains, locus YOR070C, strain gyp1, stronger effect = lower value",0.982
same,normalized growth,"S. cerevisiae deletion strains, locus YOR080W, strain dia2, stronger effect = lower value",1
same,normalized growth,"S. cerevisiae deletion strains, locus YOR083W, strain WHI5, stronger effect = lower value",0.965
same,normalized growth,"S. cerevisiae deletion strains, locus YOR106W, strain vam3, stronger effect = lower value",0.953
same,normalized growth,"S. cerevisiae deletion strains, locus YOR136W, strain idh2, stronger effect = lower value",0.952
same,normalized growth,"S. cerevisiae deletion strains, locus YOR144C, strain elg1, stronger effect = lower value",0.946
same,normalized growth,"S. cerevisiae deletion strains, locus YOR184W, strain ser1, stronger effect = lower value",0.742 (active)
same,normalized growth,"S. cerevisiae deletion strains, locus YOR265W, strain rbl2, stronger effect = lower value",0.962
same,normalized growth,"S. cerevisiae deletion strains, locus YOR270C, strain vph1, stronger effect = lower value",0.801
same,normalized growth,"S. cerevisiae deletion strains, locus YOR290C, strain snf2, stronger effect = lower value",0.919
same,normalized growth,"S. cerevisiae deletion strains, locus YOR316C, strain cot1, stronger effect = lower value",0.937
same,normalized growth,"S. cerevisiae deletion strains, locus YPL051W, strain arl3, stronger effect = lower value",0.942
same,normalized growth,"S. cerevisiae deletion strains, locus YPL055C, strain LGE1, stronger effect = lower value",0.888
same,normalized growth,"S. cerevisiae deletion strains, locus YPL078C, strain atp4, stronger effect = lower value",0.956
same,normalized growth,"S. cerevisiae deletion strains, locus YPL106C, strain sse1, stronger effect = lower value",0.993
same,normalized growth,"S. cerevisiae deletion strains, locus YPL240C, strain hsp82, stronger effect = lower value",0.969
same,normalized growth,"S. cerevisiae deletion strains, locus YPL241C, strain CIN2, stronger effect = lower value",0.959
same,normalized growth,"S. cerevisiae deletion strains, locus YPR119W, strain clb2, stronger effect = lower value",0.959
same,normalized growth,"S. cerevisiae deletion strains, locus YPR141C, strain kar3, stronger effect = lower value",0.944
same,normalized growth,"S. cerevisiae deletion strains, locus YPR163C, strain tif3, stronger effect = lower value",0.937
same,normalized growth,"S. cerevisiae deletion strains, locus YPR167C, strain met16, stronger effect = lower value",0.942
same,normalized growth,"S. cerevisiae deletion strains, strain wtn01, stronger effect = lower value",0.916
same,normalized growth,"S. cerevisiae strains, strain wild type, stronger effect = lower value",0.928
